In the library only some 2.7% were active in any assay of this set; here they are far more common.
ATG4B inhibitor: blocks human ATG4B protease cleavage of LC3 substrate; 340,000 tested, 0.51% active; AID 504462; ATG4B cleavage of LC3-PLA2, NBD-HPC fluorescence, 1 h; inhibition, % at 8.33 µM; in the data active = inhibition above about 40%
Target sequence (Q9Y4P1 whole entry, looked up): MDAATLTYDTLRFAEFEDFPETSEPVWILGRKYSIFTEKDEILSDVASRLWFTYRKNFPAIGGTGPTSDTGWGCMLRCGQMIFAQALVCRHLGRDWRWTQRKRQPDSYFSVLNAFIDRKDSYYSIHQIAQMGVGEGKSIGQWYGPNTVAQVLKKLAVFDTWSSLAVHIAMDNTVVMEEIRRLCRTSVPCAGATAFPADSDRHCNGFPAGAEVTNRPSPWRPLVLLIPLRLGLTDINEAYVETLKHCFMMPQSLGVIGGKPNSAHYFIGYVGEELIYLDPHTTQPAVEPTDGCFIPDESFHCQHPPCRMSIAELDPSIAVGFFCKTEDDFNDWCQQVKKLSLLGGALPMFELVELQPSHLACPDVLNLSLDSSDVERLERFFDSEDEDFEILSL
SKN-1 inh: blocks SKN-1 activity in C. elegans; inhibition, % at 21.8 µM; AID 624304; C. elegans VP596 Pgst-4::GFP/RFP ratio, acrylamide-induced, 24 h; 360,000 tested, 0.49% active;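 active = interference check ratio from 0.5 to 1.5 plus GFP to RFP signal ratio inhibition reaching or exceeding a fixed threshold, cut at about 30% in these data, passing the limit was not always enough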
F508del corr: CFTR F508del correction in bronchial cells; CFBE cells, YFP halide quenching; stimulated with forskolin plus potentiator P3; % fluorescence drop versus neutral controls; activity (quench increase), % at 7.58 µM; 350,000 tested, 0.36% active;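 active = mean added fluorescence quench of at least 8% versus neutral control, with both replicates also reaching 8%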;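 note: cells transiently co-express mutant CFTR-F508del with the halide-sensitive YFP; corrector assay measuring rescue of mutant channel to the surface after 24 h compound exposure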
NRP1-CendR mod: modulators of CendR peptide binding to human neuropilin-1; FAM-RPARPAR peptide binding to NRP-1, fluorescence polarization; AID 602438; 360,000 tested, 0.85% active; inhibition, % at 25 µM; O14786;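 active = inhibition or corrected inhibition above about 18%, plus a signal ratio from 0.5 to 1.5, limit read from the data, passing the limit was not always enough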
MPTP block: blocks calcium-induced mitochondrial swelling; 360,000 tested, 1.4% active; isolated mouse mitochondria, Ca2+ swelling absorbance, 30 min; inhibition, % at 10 µM;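 active = inhibition of 50% or more, scaled per plate between neutral and stimulator controls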
Rh123 counter: membrane potential counter-screen of mitochondrial pore inhibitors. isolated mitochondria, Rhodamine 123 fluorescence. AID 624504. shares compounds with MPTP block. 5,000 tested, 78% active. inhibition, % at 10 µM; in the data active = inhibition above about 22%
MPTP swell DR: MPTP inhibition, dose response swelling confirmation. shares compounds with MPTP block. isolated mitochondria swelling, absorbance. IC50, µM. 780 tested, 58% active; in the data active = IC50 below about 20 µM
MPTP counter DR: MPTP inhibitor counter-screen activity, dose response | shares compounds with MPTP block | isolated mitochondria counterscreen, fluorescence read-out | IC50, µM | 780 tested, 49% active; in the data active = IC50 below about 80 µM
Of the large screens only hits and unclear results are named; the others gave an inactive call (follow-up assays come after a bar, where shown).

CN(Cc1ccccc1)c1nc(-c2cccc([N+](=O)[O-])c2)nc2ccccc12	MPTP block 67.0 | Rh123 counter inactive | MPTP swell DR 19.1 | MPTP counter DR inactive
O=C(Nc1cc(Cl)cc(Cl)c1)N1CCCC1	MPTP block 98 | Rh123 counter 93
CS(=O)(=O)c1ccc2nc(NC(=O)Nc3ccc(Cl)cc3)sc2c1	MPTP block 95.1 | Rh123 counter 77.9
Cc1[nH]c2ccccc2c1C(=O)CN1CCN(C/C=C/c2ccccc2)CC1	MPTP block 65 (no result: F508del corr) | Rh123 counter inactive | MPTP swell DR 17 | MPTP counter DR 52
CC(=O)c1ccc(Nc2nc3ccccc3nc2NS(=O)(=O)c2cccs2)cc1	MPTP block 82.9 | Rh123 counter 31.7
O=C(C[C@@H]1CC[C@H]2[C@@H](COC[C@H](O)CN2CC2CC2)O1)NCC1CC1	none (no result: ATG4B inhibitor, SKN-1 inh, NRP1-CendR mod, MPTP block)
CCOc1ccc(Oc2ccc(NS(=O)(=O)c3cc(C(=O)O)ccc3Cl)cc2)cc1	none
CC(=O)c1c(C)[nH]c(C(=O)Nc2ccc(Cl)c(S(=O)(=O)N3CCOCC3)c2)c1C	MPTP block 64 (no result: F508del corr) | Rh123 counter 80
CCNC(=O)C[C@H]1CC[C@H]2[C@H](COc3ccc(NC(=O)Cc4ccccc4)cc3C(=O)N2C)O1	none (no result: ATG4B inhibitor, SKN-1 inh, NRP1-CendR mod, MPTP block)
CC(C)=CCC/C(C)=C/CNC(=O)CC1C[C@H](C(=O)N(C(C)C)C(C)C)[C@@]2(C)c3[nH]c4ccccc4c3CCN2C1=O (stereo not given in full)	none
Oc1ccccc1/C=N/NC(=S)NC1CC2CCC1C2 (stereo not given)	MPTP block 54 | Rh123 counter 67
CN(CC(=O)Nc1ccc(OC(F)(F)F)cc1)C(=O)Cc1c(Cl)cccc1Cl	none
S=C(NCc1ccccc1)Nc1cccc2cnccc12	none
CCN(CC)CCCN=Cc1c(O)n(Cc2ccccc2)c(=O)c2ccccc12	MPTP block 78.6 (no result: F508del corr) | Rh123 counter inactive | MPTP swell DR 11.8 | MPTP counter DR inactive
O=C1CN(Cc2ccccc2)C[C@@H]2[C@@H](c3ccc(-c4ccccc4F)cc3)[C@H](CO)N12	none (no result: ATG4B inhibitor, SKN-1 inh, NRP1-CendR mod, MPTP block)
COc1ccc(CNc2ccc(-c3ccc(OC)cc3)nn2)cc1	none (no result: F508del corr)
CC(C)=CCc1c(O)cc2oc3c(CC=C(C)C)c(O)c(O)c(CC=C(C)C)c3c(=O)c2c1O	MPTP block 92 | Rh123 counter inactive
COc1ccc(C(=O)Nc2ccc3c(c2)OCCO3)cc1S(=O)(=O)N1CCOCC1	none
Clc1ccc(N2CCN(/N=C/c3ccncc3)CC2)cc1	SKN-1 inh 62, MPTP block 61 | Rh123 counter 50
COCC(=O)N1C[C@H](C)[C@H](OC)CN(C)C(=O)c2ccc(NC(=O)c3cc(C)on3)cc2OC[C@@H]1C	none (no result: ATG4B inhibitor, SKN-1 inh, NRP1-CendR mod, MPTP block)
O=C1NCN(c2ccccc2)C12CCN(CCCC(c1ccc(F)cc1)c1ccc(F)cc1)CC2	MPTP block 100 | Rh123 counter inactive | MPTP swell DR 7.3 | MPTP counter DR 31
Cc1ccc(NC(=O)c2ccc(Cl)c(N3C(=O)C=CC3=O)c2)cc1	MPTP block 84.3 (no result: F508del corr) | Rh123 counter 86.1
Cc1cnc(C(=O)N2CCCC(C(=O)c3ccc(C(C)(C)C)cc3)C2)cn1 (stereo not given)	none
COC(=O)CCC(=O)OC1(C)C(=O)C=C2C=C(C3CC3)N(C3CC3)C=C2C1=O (stereo not given)	none
O=C(Nc1ccc([N+](=O)[O-])cc1)N1CCCCCC1	MPTP block 62 | Rh123 counter 96
OCC1(Cc2ccc(Cl)cc2)CCN(CCCc2ccccc2)CC1	MPTP block 53 (no result: F508del corr) | Rh123 counter inactive | MPTP swell DR 10
COc1ccc([N+](=O)[O-])cc1NC(=O)Nc1cccc(Cl)c1	MPTP block 107 (no result: F508del corr) | Rh123 counter 67
O=C1C2ON(c3ccccc3)C(c3ccncc3)C2C(=O)N1c1ccc(Br)cc1 (stereo not given)	MPTP block 68.8 (no result: F508del corr) | Rh123 counter 21.8
CC(NCC(O)COc1ccc(Br)cc1)c1ccccc1 (stereo not given)	MPTP block 81 | Rh123 counter inactive | MPTP swell DR 5.5 | MPTP counter DR inactive
O=C(Nc1cccnc1)Nc1ccc(Br)cc1Cl	MPTP block 58 (no result: F508del corr) | Rh123 counter 80
Cc1noc(C)c1NC(=O)N(C)C[C@@H]1Oc2c(NS(=O)(=O)c3cccs3)cccc2C(=O)N([C@@H](C)CO)C[C@@H]1C	none (no result: ATG4B inhibitor, SKN-1 inh, NRP1-CendR mod, MPTP block)
COC(=O)N/N=C/c1ccc(-c2cccc(Cl)c2)o1	none (no result: F508del corr)
Nc1ccccc1N=Cc1ccc(-c2cccc(Cl)c2)o1	MPTP block 67.1 | Rh123 counter 65.9
CCCCCCSc1nsc(NC(=O)CC(C)C)n1	MPTP block 78 | Rh123 counter 92
CCC(=O)c1ccc(OCc2ccc(C(=O)c3ccccc3)cc2)cc1	MPTP block 101.0 | Rh123 counter 104.0

Screens deposited in PubChem by several laboratories.
